Here are results for 40 sequences from the supplement of paper PMC6555819.

For this assay, the system named is RARb homodimer (NR concentration 270 nM). In words: PBM binding z-score (relative to random genomic background probes); higher = stronger binding; sequences stand for … in GC…GCGATTGACAGCGTAGAATGAAGG
Put shortly:
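Ligand-free nuclear receptor dimers were bound for 1 h to custom Agilent 4×180K protein-binding microarrays. Detection used antibodies against each partner (one per run). Binding z-scores rest on regression-normalized fluorescence, with random background probes as the reference.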
The sequence GATACAGGGTCAGCTAGAGTCCAGAGTATGGAAA returned a PBM binding z-score of 3.02. As for AGGATGAGGTTAAGATCAGGGAAACAGAATACAT, the figure is 1.48; as for CCGAGTAGGTTATGGGGCATTCGGGCAACGGTGA, 1.46. The same measure for TCATAAAGGTAAACAGGTGAAAGTCCGTAAGTTA: 1.37; for ACAGACAGGGGAGTGAAGGTAACTCAGCTGGACG: 0.179. As for CATACAGGGTCAGCTAGGCGAGAGTAGGGACGGC, the figure is 3.12; as for GCGACTGGGGCAAATCAGGTTACCATAAGGTTGG, 1.4. ACTAGCAGGCCAAGTTTGGTTCACTCAAACAAAG displayed a PBM binding z-score of 0.338. The same measure for CCTAGTTTGTCAAGGTCACACACGCTATAGGTAC: 4.5; for CCTACTGGGCCAAAAGTCATTGATTCCAATGCTC: 0.0261; for TCTAGTTGGGCAAAGGTCACACACTCGAAATGCG: 5.01. The same measure for TCTCGGAGGACACGAAGCTCAGAGCTTTCCAGAG: 0.381; for ATCTCTAGGTAACCAAGTTCAATGAATGCCGAAC: 1.68; for ACTATTAGTTGACTTAGTGCAACCGATACGACGC: 0.207. The same measure for CTCGACAGGTCGTGCTCAGGTGAGTATACCAAAC: 1.11; for TCTTGTAAATCAGCAGGTTAAGAAAGCTGGCCAA: -0.0241. For CCGACTGGGGCAGAAAGGTTAACATACCATCCGG, the PBM binding z-score worked out at 2.42.

On to CCTACTGGGCCATTCAGAGGTCTTTGATCATATG, for which the PBM binding z-score was determined as 0.406. As for CCTCGGAGGACCACAGGAGGTCAGAGCTGCCAGA, the figure is 3.17; as for ATCTCTAGGTAAAGAGAGTTCAGTGAATGCAAAT, 1.55. As for TCTTGGAGATCAACAGGAGGTTAAGAAAGATCGA, the figure is 0.488; as for CCTCGGAGGAAAGAAGGTCAGAGCTGTCCGCTTT, 2.71. As for CCTCGGAGGACATAAGGTCAGAGCTGTCCGCTTT, the figure is 3.89; as for CGTCAAAGTTCAAGGTAAGGTAACAGAAAGCAGC, 3.86; as for TTACCAAGGTGAAGGTCGTTGTTCCCTCTGTAGA, 2.09. On to CAGCCTAGGTCAGGGCCAGTTTAGGAGGAACGTT, for which the PBM binding z-score is 2.63. As for ATGTCTAGGTAACAAGTTCAGTGAAAGAGAGGAC, the figure is 1.85; as for GGAACGAGGGAATTCGAGTTGATAGCATGGCGAT, -0.928; as for CCTCGGAGGACAACAGGCGGTCAGAGCTGCCAGA, 1.43.

Take CCTCGCAGGACAGAAGGTCAGAGCTGTCCGCTTT: the PBM binding z-score is 3.34.

The sequence GCTATTAGTTGAAAGGGCAAGCGAATGATTCTCG came in with a PBM binding z-score of 1.71. The same measure for CCTAGCAGGCCAGGGTCACTCAAGCATTTCGCTT: 2.82; for CGTCCTAGGTCAATGCTAGGTCAGTGAAAGCATT: 4.16. The same measure for CCTACAGGGTCAGCTAGGCCAGAGTAGGGACGGC: 3.06; for TGAATGAGGTTATAAGATCATGGAACGTTGCAAA: 0.204. As for CCTTACGGGTCAAGGTTATAGCACGGGTGGTACG, the figure is 3.41; as for ACAGACATGTGAGTGAAGGTAACTCAGCTGGACG, -0.584. TCTTGTAGATCAACAGGAAGTTAAGAAAGATCGA: the PBM binding z-score was -0.828. As for TCACGGAGGACACGAAGGTCAGAGCTTTCCAGAG, the figure is 3.7; as for GCTAGTTGGTCAGTAAAAGGTTACACACCGGTCG, 2.7.
